The list is not random: actives were taken first. Their share in the collection is about 4.5%.
BJeLR viability: kills HRASV12-expressing BJeLR cells; BJeLR (HRASV12) viability, CellTiter-Glo ATP luminescence, 48 h; AID 1554; inhibition, % (no concentration beside the values); 300,000 tested, 0.17% active; in the data active = inhibition above about 50%; inconclusive = no clear call, values can overlap the other calls
PrPC TRFRET: reduces human prion protein on the cell surface | 370,000 tested, 0.43% active | inhibition, % at 13.8 µM | P04156 | cell surface PrPC, TR-FRET read-out | AID 720596; in the data active = inhibition above about 24%
GDH-TPI inh: counter-screen for M. tuberculosis FBA inhibitors: GDH-TPI coupled enzymes. GDH-TPI coupled enzyme counterscreen, NADH absorbance. inhibition, % at 4.8 µM. 360,000 tested, 1.2% active. AID 588335; in the data active = inhibition above about 30%
PrP UTR inh: inhibition of PrP 5' UTR reporter expression | cell-based PrP 5' UTR mRNA reporter, plate reader | inhibition, % (concentration not given with the values) | 340,000 tested, 0.35% active | AID 488862; in the data active = inhibition above about 52%
PfHsp40 yeast: compounds rescuing yeast from Plasmodium falciparum HSP40 toxicity | S. cerevisiae expressing PfHsp40, growth rescue, ATP luminescence | growth rescue, % at 12.5 µM | 340,000 tested, 0.68% active; in the data active = growth rescue above about 28%, passing the limit was not always enough; inconclusive = no clear call, values can overlap the other calls;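 also: yeast W303a lacking pdr1 and pdr3 grown in galactose medium; growth measured after three days at 30 °C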
FBA Mtb inh: Mtb fructose-bisphosphate aldolase inhibition; P9WQA3; purified M. tuberculosis FBA, fluorescence read-out; inhibition, % at 1 µM; 360,000 tested, 2.3% active; in the data active = inhibition above about 27%
Target sequence (P9WQA3 whole entry, looked up): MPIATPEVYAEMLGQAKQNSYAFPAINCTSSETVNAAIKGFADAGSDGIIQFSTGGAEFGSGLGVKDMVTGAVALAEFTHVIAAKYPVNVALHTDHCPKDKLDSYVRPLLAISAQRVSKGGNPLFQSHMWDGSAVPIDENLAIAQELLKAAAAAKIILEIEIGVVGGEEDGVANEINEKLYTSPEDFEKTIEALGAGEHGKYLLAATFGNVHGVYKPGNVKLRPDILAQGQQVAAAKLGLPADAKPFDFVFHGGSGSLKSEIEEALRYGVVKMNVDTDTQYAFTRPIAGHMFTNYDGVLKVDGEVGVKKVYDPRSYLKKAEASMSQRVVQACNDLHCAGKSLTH
Numbers stand for hits; – = inactive; ? = inconclusive; · = not tested or not shown; + = active, no number.

SMILES | BJeLR viability | PrPC TRFRET | GDH-TPI inh | PrP UTR inh | PfHsp40 yeast | FBA Mtb inh
CCC(=O)NC(c1ccc(OC)cc1)c1cc(Cl)c2cccnc2c1O (centres undefined) | – | – | – | – | – | –
O=C(/C=C/c1ccco1)Nc1nnc(-c2ccco2)s1 | – | – | – | – | – | –
O=C1/C(=C/c2cccnc2)CC/C1=C\c1cccnc1 | – | – | 53.8 | – | – | –
COc1cccc(CNC(=O)[C@H]2CCCN2C(=O)[C@H]2CCCN2C(=O)c2cccc3ccccc23)c1 | · | – | · | · | · | ·
CCc1nc2ccccc2n1CC1CC1(Cl)Cl (centres undefined) | – | – | – | – | 55.9 | –
COc1ccc(CNC(=O)[C@]2(C)CCC[C@@]3(C)C4CC[C@@]5(C)C[C@]4(CCC32)CC5=O)cc1 (some centres undefined) | · | – | – | – | 162.5 | –
Cc1cc(N2CCN(C(=O)Oc3ccc(-c4ccccc4)cc3)CC2)c2ccccc2n1 | · | – | · | · | · | ·
Cc1ccccc1N1CCN(S(=O)(=O)c2nnc(NC(=O)c3ccco3)s2)CC1 | – | – | 35 | – | – | –
CC(=O)c1c(C)[nH]c(C(=O)COC(=O)c2ccc(Cl)nc2)c1C | · | – | – | – | – | –
O=C(CSc1nnc(-c2ccccc2)n1Cc1ccccc1)NNC(=O)c1ccccc1O | – | – | – | – | 166 | –
Oc1ccc(C=Nc2ccccc2-c2nc3ccccc3[nH]2)cc1 | – | – | – | – | – | +
O=C(N/N=C/C=C/c1ccccc1)c1cccnc1 | – | – | – | – | – | –
Cc1c(CC(=O)NCCCCCC(=O)O)c(=O)oc2cc3c(cc12)CCC(C)(C)O3 | – | – | – | – | – | 187.0
O=C(NC1CCCC1)c1ccc(Cn2c(=O)[nH]c3ccsc3c2=O)cc1 | – | – | – | – | 51 | –
CCCCNC(=O)c1cc2nc(-c3ccccc3)cc(C(F)(F)F)n2n1 | – | – | – | – | – | –
CCc1c(C)c2ccc(OCC(=O)OC(C)C)c(C)c2oc1=O | – | – | – | – | – | –
C=CCOc1cccc(/C=N/NC(=O)C(=O)NCc2ccco2)c1 | – | – | – | – | – | –
COC(=O)c1ccccc1NC(=O)COC(=O)c1ccccc1N=Nc1ccc(N(C)C)cc1 | – | – | – | – | 73 | –
Cc1cc(=O)oc2c(C)c(OCC(=O)N3CCN(c4ccccc4)CC3)ccc12 | – | – | – | – | – | –
CCOC(=O)[C@]12CCCCC/C=C\1N(CCc1ccc(Cl)cc1)C(=O)[C@H]2CC(=O)N1CCN(C(=O)c2ccco2)CC1 | · | – | · | · | · | ·
CCOc1ccc(/C=C2\SC(=S)N(NS(=O)(=O)c3ccc(C)cc3)C2=O)cc1OC | – | – | – | – | – | –
OCCN=Cc1c(O)[nH]c2ccccc12 | – | – | – | – | – | –
CC1(C)CC(=O)C(C=Nc2ccc3[nH]ncc3c2)=C(O)C1 | – | – | 36 | – | – | –
CC1(C)CC2=C(CO1)C(=S)NC(c1ccccc1)N2CC1CCCO1 (centres undefined) | – | – | – | – | – | –
COc1ccc(C=NNC(=S)Nc2ccc(F)cc2)cc1OC | · | – | 69 | – | – | –
SMILES | BJeLR viability | PrPC TRFRET | GDH-TPI inh | PrP UTR inh | PfHsp40 yeast | FBA Mtb inh
CC(C)NC(=O)Nc1cccc2c1O[C@H](CN(C)S(=O)(=O)c1ccc(F)cc1)[C@@H](C)CN([C@H](C)CO)C2=O | · | – | – | – | – | –
CCCC1C(C#N)=C(N)Oc2cc(C)n(C)c(=O)c21 (centres undefined) | – | – | – | – | – | 114.4
Cc1cc(=O)oc2cc(OCC(=O)OC(C)C(=O)NC3CCCC3)ccc12 (centres undefined) | – | – | – | – | – | –
COc1cc(C(=O)O)c2c(c1C)OC(=O)c1c(C)cc(O)c(C=O)c1O2 | – | – | – | – | 86.4 | –
CC(=O)Nc1cccc(NC(=O)CSc2ccc(-c3ccccn3)nn2)c1 | – | – | – | – | 438 | –
CC(=O)Nc1cc(NC(C)=O)cc(-c2nc3ccccc3[nH]2)c1 | – | – | – | – | – | –
CC(/C=N/NC(=O)c1nnn(-c2nonc2N)c1C(C)C)=C\c1ccco1 | – | – | 37 | – | – | –
CN(Cc1ccccc1)C(=O)OCc1cn(Cc2cc(F)ccc2F)nn1 | · | – | · | · | · | ·
CC(C)Oc1cccc(-c2n[nH]c(=S)n2N=Cc2cccc([N+](=O)[O-])c2)c1 | · | – | · | · | · | ·
Cc1cccn2c(=O)c3cc(C(=O)NCCN4CCOCC4)c(=N)n(Cc4ccc(F)cc4)c3nc12 | – | – | – | – | – | 156
COc1cc(C(=O)c2nccc3cc(OC)c(OC)cc23)c([N+](=O)[O-])cc1OC | – | – | 38 | – | – | –
